The results in this text go back to PubChem BioAssay (NCI).

About 83,000 compounds went through this panel and 20% of them were active in at least one assay; those are over-represented in the sample as a whole.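 Compound tested at a single concentration for 48 hours in 96-well plates; a percent growth value below 10 was scored as active.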 Unmarked numbers belong to inactive results. Calls of active or inactive are those of the source.

What all share (test): NCI-60 one-dose screen, 48 h (100 = growth as untreated, 0 = no growth, -100 = all killed)
Holding throughout (details): 10 µM unless noted

The test system of assay [1] is HCT-15 colon.
In assay [2] the test system is HT29 colon.
In assay [3] the test system is SNB-75 CNS.
Assay [4] relates to SNB-19 CNS.
The test system of assay [5] is U251 CNS.
Assay [6] concerns PC-3 prostate.
The subject of assay [7] is SK-MEL-5 melanoma.
Assay [8] relates to UACC-62 melanoma.
For assay [9], the system named is LOX IMVI melanoma.
Assay [10] has as its system SK-MEL-28 melanoma.

Take `Cn1c(=O)c2c(ncn2CC[N+](C)(C)C)n(C)c1=O`: the growth in assay [1] is 112%; in [2], 93.8%; in assay [3], 90.9%; in [4] it was 101%; in assay [5], 101%; in assay [6], 94.5%. Moreover, the growth is 102% in [7], 86.9% in [8], 99.6% in assay [9] and 106% in assay [10].
For `CC1=C(NCCN2CCCC2)C(=O)c2c(OCc3ccc(C(F)(F)F)cc3)cccc2C1=O`, the growth in [1] was 70.9%; in assay [2], 42.4%; in [3], 82.1%; in [4], 95.3%; in assay [5] it was 69.9%; in assay [6] it was 47.4%. Moreover, the growth in [7] was 85.2%; in assay [8], 99.9%; in assay [9], 68.4%; in [10] it was 54.6%.
Turning to `O=C(/C=C/c1ccc(Cl)cc1)/C=C/c1cc2ccccc2[nH]c1=O`, the growth in [1] is 69%; in [2], -0.317% (active); in assay [3], 68.8%; in [4] it was 83.4%; in assay [5], 11.7%; in assay [6], 48.8%. Moreover, the growth in assay [7] was 75.2%; in assay [8], 52.9%; in [9], -44.5% (active); in assay [10], 76.1%.
For `O=C1c2cc3c(cc2-c2c1c1cc(F)c(F)cc1c(=O)n2C[C@H](O)CO)OCO3`, the growth is 1.58% (active) in assay [1]; 0.994% (active) in assay [2]; 4.14% (active) in assay [3]; 6.51% (active) in [4]; -15.5% (active) in assay [5]; 8.59% (active) in assay [6]. Moreover, the growth in assay [7] is -91.5% (active); in [8], -48.2% (active); in assay [9], -45.4% (active); in assay [10], 10.1%.
`C=C1CC[C@@H]2[C@](C)(COC(C)=O)[C@H](OC(C)=O)CC[C@@]2(C)[C@@H]1CC(Nc1ccc(S(=O)(=O)Nc2nc(C)cc(C)n2)cc1)C1=CCOC1=O` (stereo not given in full): the growth in assay [1] was 49.2%; in assay [2], 46.2%; in [3] it was 44.6%; in assay [4] it was 100%; in assay [5] it was 48.2%; in assay [6] it was 65.2%. For the same compound, the growth in assay [7] is 74.2%; in assay [8], 32.9%; in assay [9] it was -60.6% (active); in assay [10], 83.5%.
`NC(=S)N/N=C/c1cc(-c2cccc(N)c2)ccn1`: the growth in assay [1] is 23.8%; in assay [2] it was 34.8%; in assay [3], 35.1%; in [4] it was 42.9%; in assay [5] it was 16.1%; in assay [6], 58.8%. The growth in assay [7] is 8.97% (active); in assay [8], -2.21% (active); in assay [9], 15.6%; in assay [10] it was 52.1%.
For `COc1ccc(/C=C/C(=O)c2c(O)c(C)c(O)c3c2OC2=CC(O)=C(C(C)=O)C(=O)[C@]23C)cc1`, the growth was -21.3% (active) in assay [1]; -27.2% (active) in assay [2]; -33% (active) in assay [3]; -14.9% (active) in assay [4]; -27.9% (active) in assay [5]; -2.15% (active) in assay [6]. In addition, the growth was -85.5% (active) in assay [7], -59.9% (active) in assay [8], -43.4% (active) in assay [9] and -50.7% (active) in [10].
As to `CCN(CC)CCC(=O)c1ccc(OC)c2ccccc12`, the growth was 107% in assay [1]; 109% in assay [2]; 89.1% in [3]; 87% in assay [4]; 95.4% in [5]; 102% in assay [6]. Besides, the growth in assay [7] is 107%; in assay [8], 90.6%; in [9] it was 86.8%; in assay [10], 122%.
With `CCN(C(=O)CN1CCN(c2cc3c(cc2F)c(=O)c(C(=O)O)cn3C2CC2)CC1)c1nc(-c2ccc(OC)cc2)cs1`, the growth in assay [1] is 51.5%; in [2] it was 7.28% (active); in assay [3] it was 81.8%; in [4] it was 78.2%; in assay [5] it was 14.1%; in assay [6] it was 20.9%. Further, the growth was 28.9% in assay [7], 17.1% in assay [8], -57.9% (active) in assay [9] and 45.1% in assay [10].
`COc1cc(/C=N/N(C)C)ccc1O`: the growth is 105% in assay [1]; 93.8% in assay [2]; 103% in [3]; 99% in assay [4]; 81.8% in [5]; 90% in [6]. Besides, the growth in assay [7] is 99.5%; in [8], 90.1%; in assay [9], 108%; in assay [10] it was 114%.
As for `CCOC(=O)/C=C/c1ccc(C(=O)OCC)[nH]1`, the growth in assay [1] is 24.3%; in assay [2], 15%; in assay [3], 70.1%; in assay [4] it was 87.7%; in assay [5], 39.9%; in assay [6] it was 83.5%. The growth in assay [7] is 8.89% (active); in [8], 51%; in [9], 52.7%; in assay [10], 83.8%.
For the compound `CC(C)[C@H]1COC(=O)N1[C@@H]1C(=O)N([C@@H](CCC(=O)N2CCN(C3CCCC3)CC2)C(=O)N[C@@H]2CCCc3ccccc32)[C@@H]1/C=C/c1cccc(Br)c1`, the growth in assay [1] is 20.9%; in assay [2], -15.3% (active); in [3], 50%; in assay [4], 44.7%; in assay [5], 27.5%; in [6] it was 29.7%. In addition, the growth is -82.2% (active) in assay [7], 47.3% in assay [8], -32% (active) in assay [9] and 32.2% in assay [10].
As for `CS(=O)CCCCCN=C=S` (stereo not given), the growth was -16.9% (active) in assay [1]; -13.3% (active) in assay [2]; 29.5% in assay [3]; 28% in assay [4]; 9.01% (active) in assay [5]; 32.4% in assay [6]. Also, the growth was 12.1% in assay [7], -8.14% (active) in [8], -38.7% (active) in assay [9] and 6.92% (active) in assay [10].
